Measurements reported in PubChem BioAssay AID1645887 (National Center for Advancing Translational Sciences (NCATS), 2021).
“And” between values parts separate entries of the source, which are not always exact repeats. Equal values may be shown once. The whole screen tested about 16,000 compounds, of which about 40 (0.2%) were called active. About 1% were inconclusive and are not listed. What follows is part of a selection rich in actives, with near analogues and random picks from the rest. Values without a mark were called inactive. Calls follow the shape of the dose curve; as a rule, active = well fitted activation curve with a large enough effect; inconclusive = small, poorly fitted or top-dose-only effect, or another doubt; inactive = no such curve, though single readings can be large or run the other way.

target: Rap guanine nucleotide exchange factor 4 (Homo sapiens) (UniProt Q8WZA2); experiment: Validation qHTS for agonist of cAMP-regulated guanine nucleotide exchange factor 4 (EPAC2); conditions: EPAC2 Rap1B BODIPY-GDP exchange, fluorescence; activation: stronger effect = higher value;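 as to activation: exchange makes BODIPY-GDP fluorescence drop when released from Rap1B; series mostly up to about 150 µM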
Summary of the method: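 Signal normalized against 6.5 mM cAMP as agonist control. Mix of EPAC2 (100 nM), RAP1B-BODIPY-GDP (250 nM) and GDP (50 uM) was read kinetically at 480/540 nm, every 5 min over 30 min, after 5 min room-temperature incubation with compound.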
% is scaled to controls: 0 for no effect and ±100 for the full control effect; potency is read from the fitted curve at half-maximal effect.

Rap guanine nucleotide exchange factor 4 (Homo sapiens), sequence (Q8WZA2 whole entry, looked up): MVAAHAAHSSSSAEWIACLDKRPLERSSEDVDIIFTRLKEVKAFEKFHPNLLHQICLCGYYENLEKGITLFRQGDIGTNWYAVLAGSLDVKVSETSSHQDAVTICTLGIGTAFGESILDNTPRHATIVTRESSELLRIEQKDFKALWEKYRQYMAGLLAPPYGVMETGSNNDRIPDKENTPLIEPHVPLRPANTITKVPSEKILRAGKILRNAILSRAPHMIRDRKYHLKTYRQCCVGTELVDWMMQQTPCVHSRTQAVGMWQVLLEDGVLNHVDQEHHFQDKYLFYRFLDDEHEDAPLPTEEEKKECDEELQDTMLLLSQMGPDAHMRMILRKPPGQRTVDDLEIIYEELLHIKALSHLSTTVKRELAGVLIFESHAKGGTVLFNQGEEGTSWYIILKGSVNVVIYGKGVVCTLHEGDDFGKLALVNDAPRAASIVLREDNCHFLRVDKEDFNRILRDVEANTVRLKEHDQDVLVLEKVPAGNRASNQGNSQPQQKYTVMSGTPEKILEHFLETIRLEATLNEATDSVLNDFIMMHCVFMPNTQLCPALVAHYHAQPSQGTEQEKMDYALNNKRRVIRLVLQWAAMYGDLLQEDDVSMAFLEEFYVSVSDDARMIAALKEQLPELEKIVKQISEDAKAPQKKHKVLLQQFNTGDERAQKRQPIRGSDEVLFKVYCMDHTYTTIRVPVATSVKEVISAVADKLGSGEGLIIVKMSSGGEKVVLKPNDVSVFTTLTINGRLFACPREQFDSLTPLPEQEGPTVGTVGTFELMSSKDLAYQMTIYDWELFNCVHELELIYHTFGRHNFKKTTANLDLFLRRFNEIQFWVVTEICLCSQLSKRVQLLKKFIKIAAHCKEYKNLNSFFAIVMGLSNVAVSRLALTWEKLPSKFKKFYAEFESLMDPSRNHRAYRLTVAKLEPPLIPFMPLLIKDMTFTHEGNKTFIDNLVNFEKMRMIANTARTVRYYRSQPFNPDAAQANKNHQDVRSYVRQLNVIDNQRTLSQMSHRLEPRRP

Structure (SMILES)	activation	Potency
FC(F)OC(Cl)C(F)(F)F (configuration not stated)		31.6 µM (active)
Clc1ccc[n+](CCCCC[n+]2cccc(Cl)c2)c1	-27.9%	
CCCN(CCC)c1ccc(/C=C/c2ccnc3ccccc23)cc1		100 µM (active)
COc1cccc(Nc2ncc3nc(C)c(=O)n(-c4ccccc4)c3n2)c1	-17%	
COc1ncc2nc(C)c(=O)n(Cc3cccs3)c2n1	-6.26%	
COc1cccc(Nc2ncc3nc(C)c(=O)n(C[C@H]4CCCO4)c3n2)c1	-13.4%	
CN(C)Cc1ccccc1-c1cncnc1NCc1ccccc1	-18.5%	
Nc1cc(-c2ccncc2)c[nH]c1=O		100 µM (active)
COc1ccc(-c2nc3cnc(OC)nc3n(C[C@H]3CCCO3)c2=O)cc1	-6.48%	
Cc1cc(/C=C/c2ccnc3ccccc23)ccc1N(C)C		50.1 µM (active)
CC[C@@]1(O)C(=O)OCc2c1cc1n(c2=O)Cc2cc3cc(O)ccc3nc2-1	-2.34% and 12.4%	
OCCN(CCO)c1ccc(/C=C/c2ccnc3ccccc23)cc1	-44.7%	
CN(C)c1ccc(/C=C/c2c3ccccc3nc3ccccc23)cc1	-14.9%	
CC(=O)c1ccc(F)c(-c2cc(C)cc3c2OC(CNC(=O)C[C@@H]2C[C@@H](C)NC(=S)N2)C3)c1 (some centres not stated)	-13.4%	
O.O.O.O.O.O.O.O=S(=O)([O-])[O-].[Co+2]	-48.9%	
COC(=O)C1[C@H]2SC(C)(C)C(C(=O)OC)N2C(=O)N1Cc1ccccc1 (some centres not stated)	-17.5%	
CCCCCCC[n+]1ccc(/C=C/c2c(C)[nH]c3ccccc23)cc1		25.1 µM (active)
O=c1c(-c2ccc(F)c(F)c2)nc2cncnc2n1Cc1ccccc1	-20.1%	
Cc1cccc(N(C)C(=S)Oc2ccc3c(c2)CCC3)c1	13.3%	
COc1ccc(C(=O)N2CCC[C@@]3(CCN(c4ncccn4)C3)C2)cc1	-15.1%	
N[C@@H](Cn1cc(I)c(=O)n(Cc2ccc(C(=O)O)cc2)c1=O)C(=O)O	2.18%	
CC(C)CN1CCC2(CC1)CCN(C(=O)c1ccco1)CC2	-7.83%	
